# Reference: PubChem BioAssay
# Several values for one entry are separate records, joined by “and”; a condition that tells them apart may be missing. Equal values may be shown once. Activity calls are given as the source filed them. Rule as the data show it, unless noted: active = inhibition above about 80%; inactive = the rest.
# Columns and labels:
# [1] = growth inhibition, single agents and combos, HTB85, cell-based, BGB or cisplatin IC20 combos, synergistic combos for chromothripsis tumors (AID 1671453); conditions: HTB85 osteosarcoma cells, drug combinations, stronger effect = higher value;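 also: cells exposed for 96 hours before readout; 0% = vehicle DMSO and 100% = high DMSO killing control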
# [2] = growth inhibition, single agents and combos, CRL2098, cell-based, BGB or cisplatin IC20 combos, synergistic combos for chromothripsis tumors (AID 1671454); conditions: CRL2098 osteosarcoma cells, drug combinations, stronger effect = higher value;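 also: cells exposed for 96 h before readout; 0% = vehicle DMSO and 100% = killing by high DMSO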
# [3] = growth inhibition, single agents and combos, HD-MB03, cell-based, BGB or cisplatin IC20 combos, synergistic combos for chromothripsis tumors (AID 1671455; in the data active = inhibition above about 83%;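 also: 0% = vehicle DMSO and 100% = high DMSO as cytotoxic control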); conditions: HD-MB03 medulloblastoma cells, stronger effect = higher value
# [4] = growth inhibition, single agents and combos, UWB1.289, cell-based, BGB or cisplatin combos, synergistic combos for chromothripsis tumors (AID 1671456); conditions: UWB1.289 ovarian carcinoma cells, stronger effect = higher value;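 also: cells exposed to compound for four days; 0% = vehicle DMSO and 100% = killing by high DMSO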
# [5] = growth inhibition, single agents and combos, LFS_MB_2R, cell-based, cisplatin combos, synergistic combos for chromothripsis tumors (AID 1671457); conditions: LFS_MB_2R medulloblastoma cells, stronger effect = higher value;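 also: cells exposed to compound for four days before readout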
# [6] = growth inhibition, MDA-MB-436, cell-based, BGB or cisplatin combos, synergistic combos for chromothripsis tumors (AID 1671458; call rule not given here;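 also: cells exposed for 96 hours; 0% = vehicle DMSO and 100% = killing by high DMSO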); conditions: MDA-MB-436 breast carcinoma growth inhibition, drug combinations, stronger effect = higher value
# [7] = UWB1.289_BRCA1 ovarian cancer growth, cell-based, BGB or cisplatin combinations (AID 1671459); conditions: UWB1.289 BRCA1 ovarian carcinoma, drug combinations, stronger effect = higher value
# [8] = drug combination toxicity in non-malignant astrocytes – cell-based, BGB or cisplatin IC20 combos, cytotoxicity control for chromothriptic childhood tumor combination screen (AID 1671460); conditions: Human astrocytes, viability inhibition, drug combinations, at 0.5 µM, stronger effect = higher value;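 also: cells exposed to compounds for 96 hours before viability readout; 0% = vehicle and 100% = killing control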
# [9] = BT084 cell growth, single and combined drugs, ICGC_MB145, cisplatin and BGB IC40 combos (AID 1671461); conditions: BT084 medulloblastoma cells, drug combinations, stronger effect = higher value;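 also: cells exposed to drugs for 96 hours; 0% = vehicle DMSO and 100% = high DMSO full killing control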
# [10] = RCMB18 cell growth, single agent and combined, cisplatin and BGB IC40 combos (AID 1671462); conditions: RCMB18 medulloblastoma cells, stronger effect = higher value;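 also: cells exposed to compound for four days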
# [11] = CRL1545 cell growth, single agent and combined, cisplatin and BGB IC20 combos (AID 1671464); conditions: CRL1545 osteosarcoma cells, stronger effect = higher value;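 also: cells exposed to compound for 96 hours before readout; 0% = vehicle DMSO and 100% = high DMSO killing control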
# [12] = compounds altering circadian rhythm period length – cell-based, LOPAC library, luminescence reporter (AID 2774; call rule not given here;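 also: values are relative to mean of DMSO wells on each plate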); conditions: circadian reporter cells, at 7 µM, actives lie on both sides
# [13] = system: Hepatitis C virus NS3 helicase; test: blockers of NS3h binding to ssDNA – biochemical, fluorescence polarization, LOPAC1280 library, primary screen (AID 687035; in the data active = inhibition above about 37%); conditions: Purified HCV NS3 helicase, Cy5-dT15 ssDNA binding fluorescence polarization; stronger effect = higher value; concentration not given here
# [14] = compounds altering Cy5-DNA-NS3h complex signal – biochemical, LOPAC1280, artefact control for HCV NS3 helicase inhibitor project (AID 687037; call rule not given here); conditions: Cy5-DNA-NS3h complex fluorescence interference counterscreen
# [15] = viability loss with induced miR-34 in A549 – imaging, A549 dox-inducible miR-34, nuclei and caspase counts, primary screen (AID 1347080;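 active = compounds whose cell count with miR-34 switched on is under 0.7 times the count with it off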); conditions: A549 miR-34 inducible, Hoechst nuclei count, 48 h
# [16] = galactose survival enhancers in mitochondrial complex I cybrids – cell-based, galactose medium, ATP luminescence, primary screen (AID 1645843;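 active = z-score of at least 1.8 in each of two replicates, scored against plate mean and spread of sample wells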;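 also: positive z means more ATP and so rescue of galactose-driven cybrid death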); conditions: complex I mutant cybrid cells, 72 h, stronger effect = higher value
# [17] = measured here: combination with cisplatin, at 0.5 µM
# [18] = stronger effect = lower value, cell number ratio, induced over uninduced
# [19] = measured here: relative caspase fold change +Dox/-Dox
# [20] = measured here: total cells with miR-34 induction, stronger effect = lower value
# [21] = measured here: total cells without miR-34 induction
compound,measurement,setting,value
COc1c(N2CC3CCCNC3C2)c(F)cc2c(=O)c(C(=O)O)cn(C3CC3)c12 (configuration not stated),inhibition,"[1]; measured here: with BGB IC20, at 0.5 µM",0.476% and -45.2%
same,inhibition,"[1]; measured here: with BGB IC20, at 5 µM",-14.2% and 1.64%
same,inhibition,"[1]; measured here: with cisplatin IC20, at 0.5 µM",-4.9% and -17.9%
same,inhibition,"[1]; measured here: with cisplatin IC20, at 5 µM",-35.3% and -0.109%
same,inhibition,"[1]; single agent, at 5 µM",12% and -3.92%
same,inhibition,[2]; at 0.5 µM,-38.5% (inactive) and -21% (inactive)
same,inhibition,"[2]; measured here: combination with BGB at IC20, at 0.5 µM",-15.6% and -12.1%
same,inhibition,"[2]; measured here: combination with cisplatin at IC20, at 0.5 µM",-75% and -24%
same,inhibition,[3]; at 0.5 µM,-1.44% (inactive) and -1.69% (inactive)
same,inhibition,"[3]; measured here: combo with BGB at IC20, at 0.5 µM",-9.81% and -2.86%
same,inhibition,"[3]; measured here: combo with cisplatin at IC20, at 0.5 µM",5.04% and -2.25%
same,inhibition,[4]; at 0.5 µM,0.61% (inactive) and 5% (inactive)
same,inhibition,"[4]; measured here: inhibition with BGB combination, at 0.05 µM",-8.87% and -16%
same,inhibition,"[4]; measured here: inhibition with cisplatin combination, at 0.05 µM",-17.8% and -13.4%
same,inhibition,[5]; at 0.5 µM,-15.9% (inactive) and -16.5% (inactive)
same,inhibition,[5]; [17],-17.1% and -8.11%
same,inhibition,"[5]; measured here: combination with cisplatin, at 5 µM",-13.1% and -7.1%
same,inhibition,[6]; at 0.5 µM,-3.8% (inactive) and -6.04% (inactive)
same,inhibition,"[6]; measured here: BGB combination, at 0.5 µM",-11.6% and -4.26%
same,inhibition,"[6]; measured here: BGB combination, at 5 µM",-20.6% and -9.9%
same,inhibition,"[6]; measured here: cisplatin combination, at 0.5 µM",-1.34% and -15%
same,inhibition,"[6]; measured here: cisplatin combination, at 5 µM",-28.3% and -11.1%
same,inhibition,"[7]; BGB combination, concentration series, at 5 µM",5.74% and 12.9%
same,inhibition,[7]; at 0.5 µM,-0.42% (inactive) and 3.8% (inactive)
same,inhibition,"[7]; cisplatin combination, concentration series, at 5 µM",1.62% and 11.9%
same,inhibition,[8],9.7% (inactive) and 6.47% (inactive)
same,inhibition,[8]; measured here: combo with BGB IC20,1.83% and 2.24%
same,inhibition,[8]; measured here: combo with cisplatin IC20,4.24% and 3.81%
same,inhibition,[9]; at 0.5 µM,-19% (inactive) and -8.29% (inactive)
same,inhibition,"[9]; cisplatin combination, at 0.5 µM",-46.7% and 7.45%
same,inhibition,"[9]; cisplatin combination, at 5 µM",-18.8% and -23%
same,inhibition,"[9]; measured here: BGB IC40 combination 0.05 uM, at 0.05 µM",-35.2% and -12.7%
same,inhibition,"[9]; single agent, at 5 µM",-4.05% and -7.99%
same,inhibition,[10]; at 0.5 µM,-5.76% (inactive) and -15.1% (inactive)
same,inhibition,"[10]; cisplatin combo, at 5 µM",-131% and -3.44%
same,inhibition,"[10]; measured here: BGB IC40 combination, at 0.05 µM",9.3% and -24.7%
same,inhibition,[10]; [17],-0.114% and -16.6%
same,inhibition,"[10]; single agent, at 5 µM",-15% and -12.8%
same,inhibition,[11]; at 0.5 µM,10.4% (inactive) and -25.5% (inactive)
same,inhibition,"[11]; measured here: with BGB IC20 combination, at 0.5 µM",13% and -1.64%
same,inhibition,"[11]; measured here: with cisplatin IC20 combination, at 0.5 µM",7.59% and -37.4%
same,inhibition,"[11]; single agent, at 0.05 µM",-39.6% and 17%
same,inhibition,"[11]; single agent, at 5 µM",-7.8% and 21.6%
O=C1O/C(=C/Br)CCC1c1cccc2ccccc12 (configuration not stated),period change,[12],-0.24 h (inactive)
same,inhibition,[13],0% (inactive)
same,fluorescence ratio (interference),[14],1 (inactive)
same,fold change,[15]; [18],0.964 (inactive)
same,fold change,[15]; [19],0.87
same,cell count,[15]; [20],4330
same,cell count,[15]; [21],4490
C[N+](C)(C)CCOP(=O)(O)OP(=O)([O-])OC[C@H]1O[C@@H](n2ccc(N)nc2=O)C(O)[C@H]1O (some centres not stated),inhibition,[13],-3% (inactive)
same,fluorescence ratio (interference),[14],1 (inactive)
same,fold change,[15]; [18],1.01 (inactive)
same,fold change,[15]; [19],1.19
same,cell count,[15]; [20],10900
same,cell count,[15]; [21],10800
same,z-score,[16],0.115 (inactive)
